This passage reports binding signal results from paper PMC7862700, “An all-to-all approach to the identification of sequence-specific readers for epigenetic DNA modifications on cytosine”.

Test in all cases: DAPPL (digital affinity profiling via proximity ligation, sequencing); 10 mM Tris-HCl pH 7.5, 50 mM NaCl, 1 mM DTT, 4% glycerol, room temperature, 30 min; GST-TFs on glutathione beads, 16-mer random dsDNA library, 0.1% formaldehyde crosslink after washing; high values mean tight binding
In one assay the target is T1, FEV (Homo sapiens, UniProt Q99581 1-238).
T1 sequence: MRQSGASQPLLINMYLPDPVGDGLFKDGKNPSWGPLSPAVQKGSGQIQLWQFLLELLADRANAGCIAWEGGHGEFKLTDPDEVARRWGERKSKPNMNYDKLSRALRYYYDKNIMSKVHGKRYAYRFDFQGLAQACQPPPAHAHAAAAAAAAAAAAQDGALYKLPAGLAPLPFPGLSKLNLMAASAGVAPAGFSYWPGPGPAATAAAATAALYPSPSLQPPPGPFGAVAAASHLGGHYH
Particulars: protein: recombinant; tags: N-terminal GST; dsDNA, one strand shown. The method, boiled down: (§1)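 Pools were built from human transcription factors expressed in yeast as GST fusions, captured on glutathione beads and DNA-barcoded, along with a tag-only sample. Incubation with 200 nmole of a 16-mer random double-stranded DNA library lasted 30 min at room temperature in Tris/NaCl/DTT/glycerol buffer, and was followed by washing, 0.1% formaldehyde crosslinking, proximity ligation, PCR amplification and Illumina NextSeq500 sequencing. Binding signal is the quotient of each hexamer's read frequency for a factor and its frequency for the tag-only sample.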

The target in another assay is ETV5 (Homo sapiens, UniProt P41161 1-510). Particulars: protein: recombinant; tags: N-terminal GST; dsDNA, one strand shown. The method, boiled down:
as §1

The target of another assay is HSF1 (Homo sapiens, UniProt Q00613 1-529). Particulars: protein: recombinant; tags: N-terminal GST; chain copies: 3; dsDNA, one strand shown. In short, it runs like this:
as §1

For the next assay, the target named is T2, SPIC (Homo sapiens, UniProt Q8N5J4 1-248).
T2 sequence: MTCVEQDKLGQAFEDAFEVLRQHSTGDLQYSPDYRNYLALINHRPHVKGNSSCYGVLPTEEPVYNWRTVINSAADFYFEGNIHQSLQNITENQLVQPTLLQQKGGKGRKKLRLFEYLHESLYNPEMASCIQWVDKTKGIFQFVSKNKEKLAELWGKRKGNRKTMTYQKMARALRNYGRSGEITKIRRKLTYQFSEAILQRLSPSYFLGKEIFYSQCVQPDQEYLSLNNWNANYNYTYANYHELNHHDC
The settings on record: protein: recombinant; tags: N-terminal GST; dsDNA, one strand shown. The method, boiled down:
as §1

A further assay addresses ELF4 (Homo sapiens, UniProt Q99607 1-663). Particulars: protein: recombinant; tags: N-terminal GST; dsDNA, one strand shown. The method, boiled down:
as §1

The target of the next assay is T3, ELK4 (Homo sapiens, UniProt P28324-2 1-405).
T3 sequence: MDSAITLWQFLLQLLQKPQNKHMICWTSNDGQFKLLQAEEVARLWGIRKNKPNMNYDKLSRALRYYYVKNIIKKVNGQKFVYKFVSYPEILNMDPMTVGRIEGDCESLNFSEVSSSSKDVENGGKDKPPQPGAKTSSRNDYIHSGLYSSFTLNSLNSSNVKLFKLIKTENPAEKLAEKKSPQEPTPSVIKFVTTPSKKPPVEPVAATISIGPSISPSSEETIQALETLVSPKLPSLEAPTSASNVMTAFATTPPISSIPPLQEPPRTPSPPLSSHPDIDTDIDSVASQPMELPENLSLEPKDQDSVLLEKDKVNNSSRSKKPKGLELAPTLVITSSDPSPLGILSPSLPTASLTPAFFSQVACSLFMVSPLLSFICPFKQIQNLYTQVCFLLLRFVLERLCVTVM
The settings on record: protein: recombinant; tags: N-terminal GST; dsDNA, one strand shown. In short, it runs like this:
as §1

The next assay addresses T4, ETV2 (Homo sapiens, UniProt O00321 1-342).
T4 sequence: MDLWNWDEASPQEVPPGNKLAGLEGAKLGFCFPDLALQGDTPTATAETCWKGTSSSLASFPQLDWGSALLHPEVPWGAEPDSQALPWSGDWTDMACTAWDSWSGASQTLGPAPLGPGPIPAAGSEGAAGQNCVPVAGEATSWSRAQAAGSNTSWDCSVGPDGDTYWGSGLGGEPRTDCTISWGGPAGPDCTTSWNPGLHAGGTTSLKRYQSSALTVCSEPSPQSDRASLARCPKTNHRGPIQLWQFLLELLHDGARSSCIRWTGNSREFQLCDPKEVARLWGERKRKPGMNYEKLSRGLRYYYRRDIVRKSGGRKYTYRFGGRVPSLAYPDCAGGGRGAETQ
The settings on record: protein: recombinant; tags: N-terminal GST; dsDNA, one strand shown. The method, boiled down:
as §1

The next assay deals with T5, ELF3 (Homo sapiens, UniProt P78545 1-371).
T5 sequence: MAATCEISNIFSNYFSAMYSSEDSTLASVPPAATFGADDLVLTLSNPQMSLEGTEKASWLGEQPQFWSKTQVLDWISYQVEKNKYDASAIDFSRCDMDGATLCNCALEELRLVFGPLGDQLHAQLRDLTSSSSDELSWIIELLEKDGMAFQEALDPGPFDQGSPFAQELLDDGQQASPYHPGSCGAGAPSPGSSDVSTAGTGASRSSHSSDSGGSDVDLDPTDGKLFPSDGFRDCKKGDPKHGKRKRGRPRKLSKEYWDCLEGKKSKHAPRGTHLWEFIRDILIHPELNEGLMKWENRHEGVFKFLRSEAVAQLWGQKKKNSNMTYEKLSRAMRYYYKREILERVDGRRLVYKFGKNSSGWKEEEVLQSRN
The settings on record: protein: recombinant; tags: N-terminal GST; dsDNA, one strand shown. In short, it runs like this:
as §1

For the next assay, the target named is CRX (Homo sapiens, UniProt O43186 1-299). Particulars: protein: recombinant; tags: N-terminal GST; dsDNA, one strand shown. In short, it runs like this:
as §1

The target of another assay is ETV1 (Homo sapiens, UniProt P50549 1-477). The settings on record: protein: recombinant; tags: N-terminal GST; dsDNA, one strand shown. In short, it runs like this: as §1
Sequence of ETV1 (P50549 whole entry): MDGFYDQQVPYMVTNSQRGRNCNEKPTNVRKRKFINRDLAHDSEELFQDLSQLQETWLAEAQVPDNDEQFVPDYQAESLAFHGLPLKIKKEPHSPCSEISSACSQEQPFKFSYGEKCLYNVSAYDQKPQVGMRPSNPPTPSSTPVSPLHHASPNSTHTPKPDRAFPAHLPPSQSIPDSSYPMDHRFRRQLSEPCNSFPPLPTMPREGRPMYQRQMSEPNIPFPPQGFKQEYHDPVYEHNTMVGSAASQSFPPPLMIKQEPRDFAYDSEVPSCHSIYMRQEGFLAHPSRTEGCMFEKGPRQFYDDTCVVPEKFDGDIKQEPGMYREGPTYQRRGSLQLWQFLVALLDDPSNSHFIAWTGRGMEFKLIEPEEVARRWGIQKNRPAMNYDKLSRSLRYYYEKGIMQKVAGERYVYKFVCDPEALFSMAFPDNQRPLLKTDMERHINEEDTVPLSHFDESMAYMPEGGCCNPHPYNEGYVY
A further assay has as its target T6, ERF (Homo sapiens, UniProt P50548 1-548).
T6 sequence: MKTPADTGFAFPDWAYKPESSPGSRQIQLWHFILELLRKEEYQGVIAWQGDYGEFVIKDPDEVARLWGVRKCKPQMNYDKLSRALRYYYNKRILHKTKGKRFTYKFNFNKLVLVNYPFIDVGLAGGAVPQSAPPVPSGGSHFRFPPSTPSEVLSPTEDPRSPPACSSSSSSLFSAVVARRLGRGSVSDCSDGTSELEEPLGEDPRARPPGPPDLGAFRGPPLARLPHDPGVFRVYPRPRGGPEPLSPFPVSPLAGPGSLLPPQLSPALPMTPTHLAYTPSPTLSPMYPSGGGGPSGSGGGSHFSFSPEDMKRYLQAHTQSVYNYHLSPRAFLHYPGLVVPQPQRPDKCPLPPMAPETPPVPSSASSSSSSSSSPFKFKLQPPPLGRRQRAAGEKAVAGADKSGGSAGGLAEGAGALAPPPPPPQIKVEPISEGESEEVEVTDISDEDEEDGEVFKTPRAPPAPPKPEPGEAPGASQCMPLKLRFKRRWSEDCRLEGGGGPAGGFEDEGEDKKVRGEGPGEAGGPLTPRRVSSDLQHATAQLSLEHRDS
The settings on record: protein: recombinant; tags: N-terminal GST; dsDNA, one strand shown. In short, it runs like this:
as §1

Another assay addresses T7, ETV3L (Homo sapiens, UniProt Q6ZN32 1-361).
T7 sequence: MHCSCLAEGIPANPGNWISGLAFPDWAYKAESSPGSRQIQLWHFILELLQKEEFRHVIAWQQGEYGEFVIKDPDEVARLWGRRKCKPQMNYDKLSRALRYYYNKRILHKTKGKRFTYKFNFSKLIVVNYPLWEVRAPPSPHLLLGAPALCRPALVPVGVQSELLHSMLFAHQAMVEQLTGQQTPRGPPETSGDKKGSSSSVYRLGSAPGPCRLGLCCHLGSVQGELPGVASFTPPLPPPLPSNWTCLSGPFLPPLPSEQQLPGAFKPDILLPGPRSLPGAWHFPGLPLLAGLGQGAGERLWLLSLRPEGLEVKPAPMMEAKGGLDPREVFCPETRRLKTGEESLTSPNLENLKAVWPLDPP
The settings on record: protein: recombinant; tags: N-terminal GST; dsDNA, one strand shown. In short, it runs like this:
as §1

The target in a further assay is T8, ETS2 (Homo sapiens, UniProt P15036 1-469).
T8 sequence: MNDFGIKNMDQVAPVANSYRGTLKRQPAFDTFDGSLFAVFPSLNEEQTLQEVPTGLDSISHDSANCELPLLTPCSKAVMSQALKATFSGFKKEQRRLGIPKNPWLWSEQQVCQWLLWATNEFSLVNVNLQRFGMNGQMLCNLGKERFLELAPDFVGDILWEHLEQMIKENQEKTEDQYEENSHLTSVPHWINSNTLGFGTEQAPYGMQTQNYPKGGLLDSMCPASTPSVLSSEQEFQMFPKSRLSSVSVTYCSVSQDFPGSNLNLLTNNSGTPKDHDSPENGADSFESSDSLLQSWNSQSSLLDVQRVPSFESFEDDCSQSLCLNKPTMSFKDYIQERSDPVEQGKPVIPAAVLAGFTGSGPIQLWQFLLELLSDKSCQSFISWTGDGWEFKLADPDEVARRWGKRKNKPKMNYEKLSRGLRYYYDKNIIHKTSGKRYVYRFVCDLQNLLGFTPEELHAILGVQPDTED
The settings on record: protein: recombinant; tags: N-terminal GST; dsDNA, one strand shown. The method, boiled down:
as §1

The next assay deals with T9, SPDEF (Homo sapiens, UniProt O95238 1-335).
T9 sequence: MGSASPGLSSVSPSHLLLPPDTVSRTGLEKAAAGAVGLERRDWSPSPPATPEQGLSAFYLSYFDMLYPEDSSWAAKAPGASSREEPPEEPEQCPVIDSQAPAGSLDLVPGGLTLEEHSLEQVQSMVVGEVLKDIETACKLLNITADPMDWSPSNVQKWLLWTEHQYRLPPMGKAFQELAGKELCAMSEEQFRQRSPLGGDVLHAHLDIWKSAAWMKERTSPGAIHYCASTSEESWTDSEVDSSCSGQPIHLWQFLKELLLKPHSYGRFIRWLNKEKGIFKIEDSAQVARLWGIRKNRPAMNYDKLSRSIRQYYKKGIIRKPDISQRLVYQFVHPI
The settings on record: protein: recombinant; tags: N-terminal GST; dsDNA, one strand shown. The method, boiled down:
as §1

The target in another assay is T10, ETV7 (Homo sapiens, UniProt Q9Y603 1-341).
T10 sequence: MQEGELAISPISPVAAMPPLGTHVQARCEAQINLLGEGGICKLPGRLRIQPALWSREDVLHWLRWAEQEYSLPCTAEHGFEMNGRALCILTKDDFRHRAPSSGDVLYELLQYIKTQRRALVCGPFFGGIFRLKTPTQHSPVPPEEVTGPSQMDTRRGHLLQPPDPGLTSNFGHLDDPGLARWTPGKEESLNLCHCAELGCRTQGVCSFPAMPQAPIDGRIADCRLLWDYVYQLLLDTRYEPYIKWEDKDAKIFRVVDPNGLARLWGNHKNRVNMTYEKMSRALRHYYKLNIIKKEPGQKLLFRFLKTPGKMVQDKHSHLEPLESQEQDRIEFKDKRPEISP
The settings on record: protein: recombinant; tags: N-terminal GST; dsDNA, one strand shown. The method, boiled down:
as §1

The target in the next assay is T11, ELF5 (Homo sapiens, UniProt Q9UKW6-2 1-255).
T11 sequence: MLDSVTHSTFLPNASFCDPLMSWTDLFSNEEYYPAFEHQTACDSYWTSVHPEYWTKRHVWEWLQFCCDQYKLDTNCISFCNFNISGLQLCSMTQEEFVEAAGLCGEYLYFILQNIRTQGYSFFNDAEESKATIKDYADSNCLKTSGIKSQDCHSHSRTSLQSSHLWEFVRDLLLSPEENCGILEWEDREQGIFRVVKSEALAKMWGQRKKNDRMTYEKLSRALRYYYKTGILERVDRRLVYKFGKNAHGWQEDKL
Particulars: protein: recombinant; tags: N-terminal GST; dsDNA, one strand shown. The method, boiled down:
as §1

Another assay concerns the target T12, ETV3 (Homo sapiens, UniProt P41162-2 1-143).
T12 sequence: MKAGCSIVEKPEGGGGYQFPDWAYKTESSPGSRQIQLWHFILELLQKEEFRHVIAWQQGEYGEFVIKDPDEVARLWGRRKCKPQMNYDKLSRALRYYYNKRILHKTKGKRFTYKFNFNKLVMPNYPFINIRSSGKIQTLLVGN
Particulars: protein: recombinant; tags: N-terminal GST; dsDNA, one strand shown. In short, it runs like this:
as §1

A further assay addresses ETV6 (Homo sapiens, UniProt P41212 1-452). Particulars: protein: recombinant; tags: N-terminal GST; dsDNA, one strand shown. In short, it runs like this:
as §1

Sequence of ETV5 (P41161 whole entry): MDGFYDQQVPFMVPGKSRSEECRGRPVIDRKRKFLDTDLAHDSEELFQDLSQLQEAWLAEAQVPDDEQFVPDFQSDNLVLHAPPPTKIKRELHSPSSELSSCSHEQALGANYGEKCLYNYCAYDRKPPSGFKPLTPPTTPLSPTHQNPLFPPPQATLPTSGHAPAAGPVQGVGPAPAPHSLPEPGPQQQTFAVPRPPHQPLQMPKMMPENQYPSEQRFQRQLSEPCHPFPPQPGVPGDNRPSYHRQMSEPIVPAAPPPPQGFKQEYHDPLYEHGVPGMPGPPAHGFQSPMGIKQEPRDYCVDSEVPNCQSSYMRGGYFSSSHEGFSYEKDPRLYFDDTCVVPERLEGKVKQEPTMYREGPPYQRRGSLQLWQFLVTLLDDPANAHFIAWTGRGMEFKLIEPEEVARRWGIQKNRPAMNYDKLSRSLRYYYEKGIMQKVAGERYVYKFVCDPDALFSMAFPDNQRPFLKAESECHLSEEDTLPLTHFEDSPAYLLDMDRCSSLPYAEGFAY
Sequence of ELF4 (Q99607 whole entry): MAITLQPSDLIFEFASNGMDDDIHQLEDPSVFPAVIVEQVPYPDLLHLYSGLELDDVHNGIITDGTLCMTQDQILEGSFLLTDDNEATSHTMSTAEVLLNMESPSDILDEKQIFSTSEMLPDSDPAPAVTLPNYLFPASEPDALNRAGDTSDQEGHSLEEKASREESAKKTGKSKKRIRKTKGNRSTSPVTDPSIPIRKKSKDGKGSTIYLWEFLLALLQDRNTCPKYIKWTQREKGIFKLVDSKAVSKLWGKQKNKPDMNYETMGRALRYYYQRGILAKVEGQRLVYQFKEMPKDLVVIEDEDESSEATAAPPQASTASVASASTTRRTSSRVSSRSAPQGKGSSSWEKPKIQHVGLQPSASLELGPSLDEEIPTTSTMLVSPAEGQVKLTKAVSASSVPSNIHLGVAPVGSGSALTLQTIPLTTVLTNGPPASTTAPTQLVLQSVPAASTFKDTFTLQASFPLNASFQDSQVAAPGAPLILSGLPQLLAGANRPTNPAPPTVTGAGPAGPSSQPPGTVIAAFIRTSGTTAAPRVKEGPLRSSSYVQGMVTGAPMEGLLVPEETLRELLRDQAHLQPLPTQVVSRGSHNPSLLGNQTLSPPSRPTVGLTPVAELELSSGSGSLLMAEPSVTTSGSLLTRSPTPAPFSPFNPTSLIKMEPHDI
Sequence of HSF1 (Q00613 whole entry): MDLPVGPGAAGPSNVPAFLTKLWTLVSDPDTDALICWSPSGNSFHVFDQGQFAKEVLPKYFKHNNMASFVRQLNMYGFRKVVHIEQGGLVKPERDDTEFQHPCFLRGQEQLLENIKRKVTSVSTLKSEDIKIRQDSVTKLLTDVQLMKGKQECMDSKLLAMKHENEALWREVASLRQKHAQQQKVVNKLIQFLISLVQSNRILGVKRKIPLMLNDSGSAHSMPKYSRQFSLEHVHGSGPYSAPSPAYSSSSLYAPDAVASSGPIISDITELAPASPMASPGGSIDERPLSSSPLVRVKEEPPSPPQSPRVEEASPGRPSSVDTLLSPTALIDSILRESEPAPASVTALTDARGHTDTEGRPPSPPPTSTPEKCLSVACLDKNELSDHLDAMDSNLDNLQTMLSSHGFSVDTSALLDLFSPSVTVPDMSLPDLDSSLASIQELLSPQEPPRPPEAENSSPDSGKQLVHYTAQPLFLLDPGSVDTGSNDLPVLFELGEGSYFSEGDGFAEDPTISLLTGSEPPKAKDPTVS
Sequence of CRX (O43186 whole entry): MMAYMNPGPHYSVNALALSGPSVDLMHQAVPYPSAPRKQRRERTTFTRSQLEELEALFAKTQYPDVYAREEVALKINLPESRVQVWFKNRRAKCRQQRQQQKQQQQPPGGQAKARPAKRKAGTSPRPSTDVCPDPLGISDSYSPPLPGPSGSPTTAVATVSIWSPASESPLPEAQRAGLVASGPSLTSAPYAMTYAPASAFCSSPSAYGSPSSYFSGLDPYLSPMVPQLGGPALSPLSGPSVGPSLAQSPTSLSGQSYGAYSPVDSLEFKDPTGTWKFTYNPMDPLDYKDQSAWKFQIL
Sequence of ETV6 (P41212 whole entry): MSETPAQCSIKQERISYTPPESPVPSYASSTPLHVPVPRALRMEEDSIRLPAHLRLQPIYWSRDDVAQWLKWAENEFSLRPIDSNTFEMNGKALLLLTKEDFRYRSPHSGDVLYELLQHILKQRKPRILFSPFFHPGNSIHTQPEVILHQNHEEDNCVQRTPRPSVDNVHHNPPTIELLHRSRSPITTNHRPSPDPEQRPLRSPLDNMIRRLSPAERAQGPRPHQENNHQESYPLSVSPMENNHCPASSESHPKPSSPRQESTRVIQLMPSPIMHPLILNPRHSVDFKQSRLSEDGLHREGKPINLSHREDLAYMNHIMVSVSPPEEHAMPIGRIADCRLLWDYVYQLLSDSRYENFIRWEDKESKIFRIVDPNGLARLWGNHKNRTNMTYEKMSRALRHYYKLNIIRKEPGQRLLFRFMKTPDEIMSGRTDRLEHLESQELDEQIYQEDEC

Turning to CATCCT, the binding signal was 1.59 fold enrichment (6-mer frequency, TF over GST control) in the assay with FEV; 1.63 fold enrichment (6-mer frequency, TF over GST control) with ETV5; 1.12 fold enrichment (6-mer frequency, TF over GST control) with HSF1; 1.63 fold enrichment (6-mer frequency, TF over GST control) with SPIC; 1.62 fold enrichment (6-mer frequency, TF over GST control) with ELF4; 1.51 fold enrichment (6-mer frequency, TF over GST control) with ELK4. Moreover, the binding signal with ETV2 is 1.63 fold enrichment (6-mer frequency, TF over GST control); with ELF3 it was 1.59 fold enrichment (6-mer frequency, TF over GST control); in the assay with CRX it was 1.21 fold enrichment (6-mer frequency, TF over GST control); with ETV1, 1.55 fold enrichment (6-mer frequency, TF over GST control); in the assay with ERF, 1.49 fold enrichment (6-mer frequency, TF over GST control); with ETV3L it was 1.69 fold enrichment (6-mer frequency, TF over GST control). Also, the binding signal in the assay with ETS2 is 1.61 fold enrichment (6-mer frequency, TF over GST control); with SPDEF, 2.33 fold enrichment (6-mer frequency, TF over GST control); with ETV7 it was 1.5 fold enrichment (6-mer frequency, TF over GST control); in the assay with ELF5 it was 2.13 fold enrichment (6-mer frequency, TF over GST control); in the assay with ETV3, 1.86 fold enrichment (6-mer frequency, TF over GST control); in the assay with ETV6, 1.65 fold enrichment (6-mer frequency, TF over GST control).
